Experimental data published in PubChem BioAssay AID720566 (Broad Institute, 2013).
Entries with a potency or affinity are not part of this list. The source made the active and inactive calls.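 The calls were made as follows: active = in all runs, an absorbance decrease of 25% or more of the average positive control decrease; inconclusive = runs conflict, with both active and inactive results; inactive = all runs inactive, opposite-direction effects included.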

Target: Protein disulfide-isomerase A6 (Homo sapiens) (UniProt Q15084)
Sequence (Q15084 whole entry, looked up): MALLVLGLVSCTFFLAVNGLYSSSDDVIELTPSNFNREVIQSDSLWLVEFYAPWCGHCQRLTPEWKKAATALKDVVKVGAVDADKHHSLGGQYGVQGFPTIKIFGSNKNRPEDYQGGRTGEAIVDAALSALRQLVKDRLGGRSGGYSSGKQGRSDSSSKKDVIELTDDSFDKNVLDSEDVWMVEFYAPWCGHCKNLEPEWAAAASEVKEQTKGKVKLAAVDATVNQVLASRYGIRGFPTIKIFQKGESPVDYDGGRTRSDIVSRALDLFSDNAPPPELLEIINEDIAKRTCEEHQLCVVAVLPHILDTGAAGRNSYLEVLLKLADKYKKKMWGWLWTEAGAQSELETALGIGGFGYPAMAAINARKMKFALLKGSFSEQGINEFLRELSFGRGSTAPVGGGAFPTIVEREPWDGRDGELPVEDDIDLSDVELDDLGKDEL
Experiment: reduced insulin turbidity driven by ERp5 (PDIA6) – biochemical, absorbance 650 nm, cherry-picked samples, dose response (AID 720566);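 also: negative values mean less insulin aggregation so ERp5 inhibition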
Conditions: Recombinant ERp5 insulin aggregation; series mostly up to 35 µM

outcome, inactive:
CCC(=O)Nc1ccc2c(c1)C(=O)N(C)[C@@H]1CC[C@@H](CC(=O)NCC3CC3)O[C@@H]1CO2
C/C=C/c1ccc2c(c1)O[C@H](CN(C)Cc1cncnc1)[C@H](C)CN([C@@H](C)CO)S2(=O)=O
C[C@@H]1CN([C@H](C)CO)C(=O)c2cccc(NS(=O)(=O)c3ccc(Cl)cc3)c2O[C@@H]1CN(C)Cc1ccc(C(F)(F)F)cc1
COCC#Cc1cnc2c(c1)C(=O)N([C@H](C)CO)C[C@@H](C)[C@H](CN(C)C(=O)NC1CCCC1)O2
CCC(=O)Nc1ccc2c(c1)C(=O)N(C)[C@H]1CC[C@H](CC(=O)NCC3CC3)O[C@H]1CO2
C[C@H]1CN([C@@H](C)CO)C(=O)c2cccc(NC(=O)Nc3cccc4ccccc34)c2O[C@@H]1CN(C)C(=O)Nc1ccc(C(F)(F)F)cc1
COc1ccc(-c2csc(NC(=O)C3CCN(C(=O)c4ccc(F)cc4)CC3)n2)cc1OC
C[C@H]1CN([C@@H](C)CO)C(=O)Cc2cc(NC(=O)Nc3cccc4ccccc34)ccc2O[C@H]1CN(C)Cc1ccc(C(F)(F)F)cc1
Cn1c(COc2ccccc2)nnc1SCC(=O)Nc1nnc(C2CC2)s1
C[C@@H]1CN([C@H](C)CO)C(=O)Cc2cc(NC(=O)Nc3cccc4ccccc34)ccc2O[C@@H]1CN(C)C(=O)Nc1cccc2ccccc12
CCC(=O)Nc1ccc2c(c1)C(=O)N(C)[C@H]1CC[C@@H](CC(=O)NCC3CC3)O[C@H]1CO2
C/C=C/c1ccc2c(c1)O[C@@H](CN(C)S(C)(=O)=O)[C@H](C)CN([C@H](C)CO)S2(=O)=O
O=C(Cc1ccc(NC(=O)C2CCCN(C(=O)C3CC3)C2)cc1)Nc1cccc(C(=O)N2CCCCC2)c1 (configuration not stated)
C[C@@H]1CCCCO[C@@H](CN(C)C(=O)CCC(F)(F)F)[C@@H](C)CN([C@@H](C)CO)C(=O)c2cc(NS(=O)(=O)c3ccc(Cl)cc3)ccc2O1
Cc1noc(C)c1NC(=O)Nc1cccc2c1O[C@H](CN(C)S(=O)(=O)c1ccc(Cl)cc1)[C@@H](C)CN([C@H](C)CO)C2=O
Cc1cc2occ(CC(=O)NNC(=O)c3ccccc3)c2cc1C
C[C@@H]1CN([C@H](C)CO)C(=O)c2cccc(NC(=O)Nc3cccc4ccccc34)c2O[C@H]1CN(C)C(=O)Nc1ccc(C(F)(F)F)cc1
C[C@@H]1CN([C@@H](C)CO)C(=O)c2cc(Br)cnc2O[C@H]1CN(C)Cc1cccc(F)c1
O=C1[C@@H](c2ccccc2)CC[C@@H]2C=CC[C@H]3CCN1[C@@H]32
COCC(=O)N1CC2(C1)CN(Cc1ccccc1F)[C@H](CO)c1[nH]c3cc(OC)ccc3c12
COc1ccc(Cc2nnc(SCC(=O)NC3(C#N)CCCCC3)n2N)cc1
C[C@H](CO)N1C[C@H](C)[C@H](CN(C)Cc2ccc(C(F)(F)F)cc2)Oc2ccc(NC(=O)Nc3cccc4ccccc34)cc2CC1=O
